# Experimental data from PubChem BioAssay (Tox21).
# Several values for one entry are separate records, joined by “and”; a condition that tells them apart may be missing. Identical values can stand only once. Results filed as inconclusive are left out. Where a call stands in place of a potency, no number is given. Some structures have more than one record in an assay (separate samples or runs), and their calls can disagree. Activity calls are given as the source filed them. Unless noted, calls come from the whole dose curve; as a rule, active = well fitted curve in the direction sought with a large enough effect in the repeat runs; inconclusive = weak or mixed curves; inactive = no such curve, though single readings can be large; an effect the other way counts as inactive or inconclusive.
# Columns and labels:
# [1] = qHTS assay to identify aromatase inhibitors - cell viability counter screen (AID 743084);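 note: cells stimulated with testosterone during compound exposure; nearly all actives have a fitted effect of over 55% in size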; note: potency is the fitted concentration of half-maximal effect
# [2] = qHTS assay to identify small molecule that activate the aryl hydrocarbon receptor (AhR) signaling pathway - cell viability counter screen (AID 743086); note: nearly all actives have a fitted effect of over 45% in size; note: potency is the fitted concentration of half-maximal effect
# Summary of the method: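 Cytotoxicity counter screen: CellTiter-Fluor signal (30 min, 37 C) in 4000 HepG2 cells/well carrying the DRE-luciferase reporter, following 24 h compound exposure at 37 C.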
# [3] = target: Peroxisome proliferator-activated receptor gamma (Homo sapiens) (UniProt P37231); experiment: qHTS assay to identify small molecule agonists of the peroxisome proliferator-activated receptor gamma (PPARg) signaling pathway (AID 743094; active = well fitted activation curve with a large enough effect in the signal ratio in the repeat runs, not every such curve was filed as active; the % refers to the signal ratio; note: potency is the fitted concentration of half-maximal effect)
# Summary of the method: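 Quantitative HTS agonist mode: stable HEK293H line with UAS-beta-lactamase reporter under PPARg control, 17 h compound exposure at 37C, fluorescence after 1 h FRET substrate loading at room temperature.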
# [4] = qHTS assay to identify small molecule antagonists of the peroxisome proliferator-activated receptor gamma (PPARg) signaling pathway - cell viability counter screen (AID 743194); conditions: Potency: co-treated with 50 nM rosiglitazone; note: nearly all actives have a fitted effect of over 55% in size; note: potency is the fitted concentration of half-maximal effect
# Summary of the method: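 Viability was measured as CellTiter-Glo luminescence in GeneBLAzer PPARg UAS-bla HEK293H cells. These cells had been exposed 17 h at 37 C to compounds together with rosiglitazone at 50 nM final, with the beta-lactamase readout taken in the same wells.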
# [5] = qHTS assay for small molecule agonists of the antioxidant response element (ARE) signaling pathway - cell viability counter screen (AID 743203; calls by dose curve; note: nearly all actives have a fitted effect of over 55% in size; note: potency is the fitted concentration of half-maximal effect)
# Summary of the method: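 Seeded at 2,000 cells/well, ARE-bla HepG2 cells were incubated 5 hrs before compound addition. After 16 hrs of treatment at 37C with 5% CO2, CellTiter-Glo reagent was added and luminescence read 30 min later.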
# [6] = qHTS assay for small molecule activators of the heat shock response signaling pathway - cell viability counter screen (AID 743209); note: nearly all actives have a fitted effect of over 50% in size
# Summary of the method: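 First, HSE-bla HeLa cells were seeded at 1500 cells/well and kept overnight at 37 C. Next, compounds were pinned in and incubated 5 h. After the FRET substrate step, CellTiter-Glo was added and luminescence read 30 min later.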
# [7] = qHTS assay for small molecule activators of the heat shock response signaling pathway (AID 743210; active = well fitted activation curve with a large enough effect in the signal ratio in the repeat runs, with a control signal flat, not every such curve was filed as active; the % refers to the signal ratio;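 note: HeLa cells with beta-lactamase reporter driven by heat shock elements; series mostly up to about 63 µM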)
# Summary of the method: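 HeLa HSE-bla cells, overnight plating; cpd in DMSO 5 h, 37 C; LiveBLAzer B/G FRET substrate 2.5 h RT; fluorescence intensity read.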
# [8] = target: Peroxisome proliferator-activated receptor gamma (Homo sapiens) (UniProt P37231); experiment: qHTS assay to identify small molecule antagonists of the peroxisome proliferator-activated receptor gamma (PPARg) signaling pathway (AID 743191; calls by dose curve; note: nearly all actives have a fitted effect of over 30% in size; note: potency is the fitted concentration of half-maximal effect)
# Summary of the method: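 Beta-lactamase reporter under UAS control in HEK293H PPARg-bla cells; compound treatment 17 h at 37C. Read-out: fluorescence intensity after 1 h room-temperature incubation with LiveBLAzer B/G FRET substrate.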
# [9] = qHTS assay for small molecule agonists of the antioxidant response element (ARE) signaling pathway (AID 743202; active = well fitted activation curve with a large enough effect in the signal ratio in the repeat runs, not every such curve was filed as active; the % refers to the signal ratio; note: potency is the fitted concentration of half-maximal effect)
# Summary of the method: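 Quantitative high-throughput format in HepG2 cells bearing an integrated ARE-beta-lactamase reporter. Compound exposure lasted 16 h at 37 C, and fluorescence was read 2 h after adding LiveBLAzer B/G substrate at room temperature.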
# [10] = target: Aryl hydrocarbon receptor (Homo sapiens) (UniProt P35869); experiment: qHTS assay to identify small molecule that activate the aryl hydrocarbon receptor (AhR) signaling pathway (AID 743085); note: nearly all actives have a fitted effect of over 15% in size; note: potency is the fitted concentration of half-maximal effect;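 for activation: HG2L7.5c1 human HepG2 liver cells with stably integrated DRE-driven firefly reporter; series mostly up to about 70 µM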
# Summary of the method: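 AhR agonist activity is inferred from enhanced light output of a DRE-controlled firefly luciferase reporter in HepG2 cells, measured with ONE-Glo following 24 h treatment at 37C.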
# Sequence of Aryl hydrocarbon receptor (Homo sapiens) (P35869 whole entry, looked up): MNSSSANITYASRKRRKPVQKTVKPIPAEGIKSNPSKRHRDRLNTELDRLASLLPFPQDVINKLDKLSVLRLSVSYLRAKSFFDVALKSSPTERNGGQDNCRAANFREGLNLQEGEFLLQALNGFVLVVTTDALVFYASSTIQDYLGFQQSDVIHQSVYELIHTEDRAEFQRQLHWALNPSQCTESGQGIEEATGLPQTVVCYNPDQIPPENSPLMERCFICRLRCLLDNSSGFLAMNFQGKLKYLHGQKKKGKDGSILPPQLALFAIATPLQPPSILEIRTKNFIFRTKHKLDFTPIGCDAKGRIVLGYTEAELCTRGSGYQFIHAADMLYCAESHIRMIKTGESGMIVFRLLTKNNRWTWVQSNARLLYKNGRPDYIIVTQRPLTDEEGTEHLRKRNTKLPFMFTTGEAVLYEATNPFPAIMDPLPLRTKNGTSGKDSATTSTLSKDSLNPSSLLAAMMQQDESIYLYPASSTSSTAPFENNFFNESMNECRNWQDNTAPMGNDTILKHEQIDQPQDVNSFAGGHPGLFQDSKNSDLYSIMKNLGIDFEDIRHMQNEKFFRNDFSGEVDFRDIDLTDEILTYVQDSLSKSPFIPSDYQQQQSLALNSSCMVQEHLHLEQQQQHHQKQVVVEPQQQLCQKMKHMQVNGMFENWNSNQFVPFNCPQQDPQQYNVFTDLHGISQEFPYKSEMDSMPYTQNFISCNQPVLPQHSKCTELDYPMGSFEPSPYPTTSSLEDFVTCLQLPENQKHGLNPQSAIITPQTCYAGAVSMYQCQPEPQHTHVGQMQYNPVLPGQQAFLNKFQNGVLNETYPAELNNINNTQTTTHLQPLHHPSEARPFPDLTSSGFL
# Sequence of Peroxisome proliferator-activated receptor gamma (Homo sapiens) (P37231 whole entry, looked up): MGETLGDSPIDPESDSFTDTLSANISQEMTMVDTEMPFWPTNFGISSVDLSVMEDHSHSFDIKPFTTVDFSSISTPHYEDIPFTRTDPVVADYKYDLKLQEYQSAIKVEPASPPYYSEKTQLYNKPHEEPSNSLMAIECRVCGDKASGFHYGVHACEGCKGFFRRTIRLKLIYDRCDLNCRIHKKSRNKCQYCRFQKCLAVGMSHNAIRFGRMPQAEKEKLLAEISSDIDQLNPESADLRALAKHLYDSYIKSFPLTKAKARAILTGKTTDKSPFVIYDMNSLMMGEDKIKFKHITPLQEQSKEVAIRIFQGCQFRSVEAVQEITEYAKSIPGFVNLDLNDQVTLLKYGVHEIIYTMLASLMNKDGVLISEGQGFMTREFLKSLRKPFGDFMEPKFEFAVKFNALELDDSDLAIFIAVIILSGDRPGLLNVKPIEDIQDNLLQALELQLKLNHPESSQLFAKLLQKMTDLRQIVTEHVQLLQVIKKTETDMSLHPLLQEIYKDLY
SMILES,Potency [1],Potency [2],Potency [3],Potency [4],Potency [5],Potency [6],outcome [7],Potency [8],Potency [9],Potency [10]
Nc1ccc([N+](=O)[O-])cc1[N+](=O)[O-],inactive,inactive,inactive,inactive,inactive,inactive,inactive,,,
CCOC(=O)CBr,inactive,inactive,inactive,inactive,inactive,inactive,inactive,inactive,inactive,
COC(=O)C(Br)CBr (centres undefined),inactive,inactive,,,inactive,inactive,inactive,,,inactive
O=C(CBr)OCc1ccccc1,inactive,inactive,inactive,inactive,inactive,inactive,inactive,,inactive,
CC(c1ccc(O)cc1)(c1ccc(O)cc1)c1ccc(O)cc1,inactive,,inactive,,,inactive,,,,inactive
C/C(=C\c1ccccc1)[N+](=O)[O-],21.7 µM (active),,,21.9 µM (active),15.4 µM (active),,,,,inactive
CC(=O)C(C)(C)C,inactive,inactive,inactive,,inactive,,inactive,inactive,inactive,
CN1[C@@H]2CC[C@H]1CC(OC(=O)c1cc(Cl)cc(Cl)c1)C2 (some centres undefined),inactive,,inactive,,,inactive,inactive,inactive,,inactive
CC1(C)CCC(Cc2ccc(Cl)cc2)C1(O)Cn1cncn1 (centres undefined),inactive,inactive,,,,inactive,inactive,,,inactive
COC(N)=O,inactive,inactive,inactive,inactive,inactive,inactive,inactive,inactive,,
COP(=S)(OC)Oc1cc(Cl)c(I)cc1Cl,inactive,inactive,,,,inactive,,,,24.3 µM (active)
CCCCC(O)(Cn1cncn1)c1ccc(Cl)cc1Cl (centres undefined),68.5 µM (active),,inactive,,,inactive,,,,inactive
[CH3][Sn]([CH3])([Cl])[Cl],inactive,inactive,inactive,inactive,inactive,inactive,,,34.4 µM (active),
O=[N+]([O-])c1cc(C(F)(F)F)cc([N+](=O)[O-])c1Cl,inactive,,,inactive,inactive,inactive,inactive,,,inactive
O=C(Nc1ccccc1)Nc1cnns1,inactive,,,inactive,inactive,inactive,inactive,inactive,,15.3 µM (active)
CC(C)N(C(=O)COc1nnc(C(F)(F)F)s1)c1ccc(F)cc1,inactive,inactive,inactive,inactive,inactive,,,7.76 µM (active),,
O=C(O)c1ccccc1C(=O)Nc1cccc2ccccc12,inactive,inactive,inactive,inactive,inactive,inactive,inactive,inactive,,
CCc1ccc(C(=O)NN(C(=O)c2cc(C)cc(C)c2)C(C)(C)C)cc1,6.86 µM (active),,inactive,inactive,inactive,inactive,inactive,,61.1 µM (active),inactive
O=[N+]([O-])c1ccccc1CCl,inactive,inactive,0.0988 µM (active),inactive,inactive,inactive,inactive,inactive,,

SMILES,Potency [1],Potency [2],Potency [3],Potency [4],Potency [5],Potency [6],outcome [7],Potency [8],Potency [9],Potency [10]
CCOP(=O)(OCC)Oc1ccc([N+](=O)[O-])cc1,inactive,inactive,inactive,,inactive,inactive,inactive,22.1 µM (active),,
CCOP(=S)(OCC)Oc1nc(Cl)c(Cl)cc1Cl,inactive,inactive,inactive,inactive,inactive,inactive,inactive,,,
CCOC(=O)COc1cc(-c2nn(C)c(OC(F)F)c2Cl)c(F)cc1Cl,inactive,inactive,,,inactive,inactive,,inactive,inactive,
CCC(COC(=O)c1cc(OC)c(OC)c(OC)c1)(c1ccccc1)N(C)C (centres undefined),inactive,inactive,,inactive,inactive,inactive,inactive,,,
Cc1ccccc1C(=O)Nc1cccc(OC(C)C)c1,inactive,inactive,,,inactive,inactive,inactive,49 µM (active),,
O=C1CN=C(c2ccccc2)c2cc(Cl)ccc2N1CC1CC1,inactive,inactive,,,inactive,inactive,,,32.2 µM (active),
Clc1cccc2ccccc12,inactive,inactive,,inactive,inactive,inactive,inactive,,inactive,
O=C(NC(=O)c1c(F)cccc1F)Nc1ccc(OC(F)(F)C(F)OC(F)(F)F)c(Cl)c1 (centres undefined),inactive,inactive,,,inactive,inactive,,,,
CCCCCCCCCCOC(=O)c1ccccc1C(=O)OCCCCCCCCCC,inactive,inactive,,inactive,inactive,inactive,inactive,,inactive,
Clc1cccc(SC2CCNCC2)n1,inactive,29.8 µM (active),,inactive,inactive,inactive,inactive,,inactive,
C/C=C/C=O,inactive,inactive,,inactive,inactive,inactive,inactive,,,
CCCCCC[N+](=O)[O-],inactive,inactive,,,inactive,inactive,inactive,,,
N#C/C(N)=C(/N)C#N,inactive,inactive,,inactive,inactive,inactive,inactive,,inactive,
O=C(CBr)c1ccccc1,inactive,inactive,,inactive,inactive,,,inactive,,
C=CCOC(C)=O,inactive,inactive,,inactive,inactive,inactive,inactive,,inactive,
CCC(Br)(CC)C(=O)NC(N)=O,inactive,inactive,,inactive,inactive,inactive,inactive,,,
O=[N+]([O-])c1ccc(F)c([N+](=O)[O-])c1,inactive and 30.9 µM (active),inactive and 49 µM (active),inactive,,30.9 µM (active),inactive,,,,
CCOP(O)OCC,inactive,inactive,inactive,,inactive,inactive,inactive,,inactive,
CCCCCCC#N,inactive,inactive,,,inactive,,inactive,inactive,inactive,

SMILES,Potency [1],Potency [2],Potency [3],Potency [4],Potency [5],Potency [6],outcome [7],Potency [8],Potency [9],Potency [10]
CCOP(=S)(Oc1ccc([N+](=O)[O-])cc1)c1ccccc1 (centres undefined),inactive,inactive,,,inactive,inactive,,,,
Brc1ccc(Oc2ccccc2)cc1,inactive,inactive,inactive,,inactive,inactive,inactive,,inactive,
O=C1C(=O)c2cccc3cccc1c23,inactive,inactive,,,inactive,,,,,
COP(=S)(Oc1cc(Cl)c(Br)cc1Cl)c1ccccc1 (centres undefined),inactive,inactive,,,48.6 µM (active),inactive,inactive,,,
C=CC[C@]1(O)CC[C@H]2[C@@H]3CCC4=CC(=O)CCC4=C3C=C[C@@]21C,inactive,inactive,,,inactive,inactive,inactive,,,
CN(C)c1ccc(N(C)C)cc1,inactive,inactive,,inactive,inactive,inactive,inactive,,,
CNP(=O)(OC)Oc1ccc(C(C)(C)C)cc1Cl (centres undefined),inactive,inactive,,,inactive,inactive,inactive,43.6 µM (active),54.5 µM (active),
COc1nn(CSP(=S)(OC)OC)c(=O)s1,68.6 µM (active),inactive,,,inactive,,,49 µM (active),,
Cc1ccc(N)cc1C,inactive,inactive,inactive,,inactive,inactive,inactive,,inactive,
CCOP(=S)(OCC)SCSCC,inactive,inactive,,inactive,inactive,inactive,inactive,,inactive,
CCCC(=O)Cl,inactive,inactive,inactive,,inactive,inactive,inactive,,,
IC(I)=C(I)I,15.4 µM (active),43.3 µM (active),,9.77 µM (active),6.11 µM (active),,,,,
O=C(OC1CCCCC1)c1ccccc1C(=O)OC1CCCCC1,inactive,inactive,inactive,,inactive,inactive,inactive,,,
CCCN(CCCl)c1c([N+](=O)[O-])cc(C(F)(F)F)cc1[N+](=O)[O-],inactive,inactive,,inactive,inactive,inactive,inactive,inactive,inactive,
CCCCNP(N)(N)=S,inactive,inactive,,inactive,inactive,inactive,inactive,inactive,inactive,
C=COC(C)=O,inactive,inactive,,inactive,inactive,inactive,inactive,,inactive,
Oc1ccc(Cl)c(Cl)c1Cl,inactive,inactive,,inactive,inactive,inactive,inactive,,,
CCBr,inactive,inactive,,inactive,inactive,inactive,,,inactive,
